# Data from publication PMC5540273 (PLoS ONE, 2017).
# Legend:
# Settings in all cases: concentration: 1 μM,replicates: in singlicate; n = 1
# AAK1 = system: AAK1
# ABL1-nonphosphorylated = system: ABL1-nonphosphorylated
# ABL1-phosphorylated = system: ABL1-phosphorylated
# ABL2 = system: ABL2
# ACVR1B = system: ACVR1B
# ACVR1 = system: ACVR1
# ACVR2A = system: ACVR2A
# ACVR2B = system: ACVR2B
# ACVRL1 = system: ACVRL1
# ADCK3 = system: T1, ADCK3
# T1 construct: gene CABC1
# 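Further: KINOMEscan kinase panel screen.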
SMILES,%Inh (AAK1) [%],%Inh (ABL1-nonphosphorylated) [%],%Inh (ABL1-phosphorylated) [%],%Inh (ABL2) [%],%Inh (ACVR1B) [%],%Inh (ACVR1) [%],%Inh (ACVR2A) [%],%Inh (ACVR2B) [%],%Inh (ACVRL1) [%],%Inh (ADCK3) [%]
CN1CCN(CCCNc2nccc(-c3c(-c4ccc(F)cc4)nn4cc(C(N)=O)ccc34)n2)CC1 [GW622475],33,10,0,17,94.9,90.6,19,45,77,96.7
C[C@@H](Oc1cc(-n2cnc3cc(-c4ccncc4)ccc32)sc1C(N)=O)c1ccccc1Cl [GSK479719],61,0,25,22,0,10,0,0,0,12
O=C(Nc1ccc(Oc2ccc3nc(NC(=O)C4CC4)cn3n2)c(F)c1)c1cccn(-c2ccccc2)c1=O,0,99.9,88,62,0,19,28,31,1,16
Nc1nccc(-c2ccc3c(N)n[nH]c3c2)n1 [GSK1034945],65,0,0,9,0,0,0,44,0,1
CNC(=O)c1ccccc1Nc1nc(Nc2cccc(CS(C)(=O)=O)c2)ncc1C.O=CO [GSK1520489],85,99.9,99.9,99.4,71,76,7,54,2,0
CC(=O)Nc1nc2cnc(Nc3cc(NC(=O)c4cccc(CC(C)(C)C#N)c4)ccc3C)nc2s1,23,99.7,50,61,0,0,11,0,0,3
COc1cccc(C2=C(Nc3cccc(Cl)c3)C(=O)NC2=O)c1 [SB-341556],0,0,21,8,0,65,0,0,0,24
